Measurements reported in PubChem BioAssay AID488969 (Vanderbilt High Throughput Screening Facility, 2010).
In all, about 110,000 compounds were measured (“z-score”: median about -0.1, highest 2% from about 2 on). This is one part of a sample in which the highest values are shown more often than they occur. The source made the active and inactive calls.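 The calls were made as follows: active = z-score in the third read window above 3 or below -3; inactive = the rest.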

biological target: Metabotropic glutamate receptor 8 (Rattus norvegicus) (UniProt P70579); assay: rat mGluR8 modulators via GIRK flux, primary screen, cell-based, thallium flux, HTS (AID 488969); details: HEK293 rat mGluR8, GIRK (G protein-gated inwardly rectifying potassium channel) thallium flux, FluoZin2; at 10 µM; stronger effect = higher value; submaximal glutamate (EC20) added with thallium
Sequence (P70579 whole entry, looked up): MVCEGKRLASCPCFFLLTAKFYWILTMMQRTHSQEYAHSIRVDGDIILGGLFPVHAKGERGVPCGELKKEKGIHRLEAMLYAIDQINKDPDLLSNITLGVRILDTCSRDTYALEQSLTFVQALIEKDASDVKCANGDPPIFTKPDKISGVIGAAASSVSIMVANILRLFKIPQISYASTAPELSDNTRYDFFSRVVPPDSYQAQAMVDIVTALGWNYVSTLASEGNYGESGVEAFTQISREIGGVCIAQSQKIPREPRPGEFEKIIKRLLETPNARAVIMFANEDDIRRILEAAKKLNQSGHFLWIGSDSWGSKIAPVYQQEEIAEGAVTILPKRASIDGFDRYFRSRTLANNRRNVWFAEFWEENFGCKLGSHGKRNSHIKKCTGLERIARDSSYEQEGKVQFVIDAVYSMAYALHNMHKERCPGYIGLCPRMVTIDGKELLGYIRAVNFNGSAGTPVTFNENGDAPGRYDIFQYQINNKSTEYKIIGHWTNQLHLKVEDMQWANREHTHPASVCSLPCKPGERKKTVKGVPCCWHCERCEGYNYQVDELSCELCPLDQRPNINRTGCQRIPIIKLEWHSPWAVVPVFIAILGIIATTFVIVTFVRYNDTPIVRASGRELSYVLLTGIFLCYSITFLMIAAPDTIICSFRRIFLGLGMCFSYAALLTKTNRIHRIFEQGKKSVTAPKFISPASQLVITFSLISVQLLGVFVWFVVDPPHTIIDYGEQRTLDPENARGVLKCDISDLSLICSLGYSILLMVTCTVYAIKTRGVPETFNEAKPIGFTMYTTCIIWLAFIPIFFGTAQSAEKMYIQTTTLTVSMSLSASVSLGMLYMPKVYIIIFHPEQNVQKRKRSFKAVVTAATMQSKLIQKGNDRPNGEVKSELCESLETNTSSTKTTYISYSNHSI

First: O=C(N/N=C/c1ccc(-c2ccccc2[N+](=O)[O-])o1)c1cncc(Br)c1
Second: O=C(Cc1ccccc1)N/N=C/c1cc(Br)c(Br)o1
The z-score of the first is lower: -1.68 for the first, -0.248 for the second.

Compared with `Cc1ccnc(NC(=O)CCC(=O)N(CC(=O)NC2CCCCC2)c2cccc(C)c2C)c1`, `COc1cc(NC(=O)C2CCCCC2)c2ncccc2c1` is higher in z-score: -0.622 for the first, -0.248 for the second.

Compared with `COc1ccc(OC)c(-c2cc(C(=O)Nc3c(C)nn(Cc4ccccc4Cl)c3C)no2)c1`, `COc1cc(NC(=O)c2cccnc2Sc2ccc(Cl)cc2)cc(OC)c1OC` is higher in z-score: -0.834 for the first, -0.134 for the second.

Going from `CC1Cc2ccccc2N1C(=O)COC(=O)Cn1cnc2ccccc2c1=O` (stereo not drawn) to `CC(=O)c1cn(CC(=O)NCc2ccco2)c2ccccc12`, the z-score falls from -0.55 to -0.774.

Compared with `Cc1ccc(C(=O)CNc2cccc(Cl)c2)cc1`, `Cc1ccc(C(=O)c2cn[nH]c2-c2cc(Cl)ccc2O)cc1` is lower in z-score: -0.0331 for the first, -0.48 for the second.

Compared with `Cc1cccc(/C(N)=N/OC(=O)c2ccc(Cl)cc2Cl)c1`, `N/C(=N\OC(=O)CSc1ccccc1)c1cccc([N+](=O)[O-])c1` is lower in z-score: -0.137 for the first, -0.477 for the second.

Compared with `Cc1cccc(C(=O)Nc2ccc(NC(=O)Cc3ccc(Cl)cc3)cc2)c1`, `C/C(=N\NC(=O)c1cccc(C)c1)c1cccc(NC(=O)c2ccco2)c1` is lower in z-score: -0.0593 for the first, -0.159 for the second.

Going from `O=C(O)CC(=O)Nc1cc(Cl)ccc1O` to `O=C(CCc1ccccc1)Nc1cc(Cl)ccc1O`, the z-score falls from 0.845 to -0.624.

First: COc1nc(-c2ccccc2)ccc1-c1noc(-c2ccccc2F)n1
Second: COc1ccc2[nH]c(=O)c(CN(C(=O)c3ccccn3)c3ccccc3)cc2c1
The z-score of the first is higher: 0.0977 for the first, -0.101 for the second.

Compared with `NC(=O)c1ccccc1OCC(=O)NC12CC3CC(CC(C3)C1)C2`, `CCOC(=O)C(NC(=O)CC)(N1CCc2ccccc2C1)C(F)(F)F` (stereo not drawn) is lower in z-score: -0.0638 for the first, -0.138 for the second.

Going from `COC(=O)Nc1snnc1C` to `CCOC(=O)CSc1nnc(NC(=O)c2cccc([N+](=O)[O-])c2C)s1`, the z-score rises from -0.189 to 0.774.

Going from `CCOC(=O)C1=C(C)N(C)C(=O)NC1c1cc2c(cc1Br)OCO2` (stereo not drawn) to `COc1ccc(C2C3=C(CC(C)(C)CC3=O)Nc3cc4c(cc32)OCO4)cc1` (stereo not drawn), the z-score falls from 1.61 to -0.138.

Compared with `CCc1nc(NCc2ccco2)c2oc3ccccc3c2n1`, `CC(=O)C1=C(C)NC(SCc2cccc3ccccc23)=C(C#N)C1c1ccco1` (stereo not drawn) is higher in z-score: -0.48 for the first, 0.063 for the second.

Going from `O=C(CN1C(=O)c2cccc3cccc1c23)Nc1ccc(S(=O)(=O)N2CCOCC2)cc1` to `COc1cccc(C(=O)Nc2ccccc2N2CCOCC2)c1`, the z-score rises from -0.376 to 0.0601.

Going from `CN1C(=S)SC(/[N+]([O-])=C\c2cccs2)C1(C)C` (stereo not drawn) to `CSCSC1=C(C#N)C(c2ccccc2Cl)C(C(C)=O)=C(C)N1` (stereo not drawn), the z-score falls from -0.0661 to -2.68.

Going from `COc1cccc(-c2ccc(=O)n(CC(=O)Nc3cc4c(cc3NC(C)=O)OCCO4)n2)c1` to `CC(=O)Nc1cc2c(cc1NC(=O)Cn1nc(-c3ccccc3F)ccc1=O)OCCO2`, the z-score falls from 2.05 to -0.0689.

Compared with `CC(=O)Nc1cc2c(cc1NC(=O)Cn1nc(-c3ccc4c(c3)OCCO4)ccc1=O)OCCO2`, `CC1(C)CC(=O)C2=C(C1)Nc1cc3c(cc1C2c1ccc2c(c1)OCO2)OCO3` (stereo not drawn) is lower in z-score: -0.275 for the first, -0.639 for the second.

First: Cc1cnc(C(=O)Nc2cc(S(=O)(=O)N3CCOCC3)ccc2N2CCN(C)CC2)cn1
Second: Cc1ccc(S(=O)(=O)Nc2cc(C(=O)NCCN3CCCC3)ccc2N2CCCCC2)cc1
The z-score of the first is lower: 0.0173 for the first, 1.81 for the second.

Compared with `O=C(N/N=C/C=C/c1ccc2c(c1)OCO2)c1ccc([N+](=O)[O-])cc1`, `COc1cc(NC(=O)c2ccc3c(c2)OCO3)c2ncccc2c1` is lower in z-score: 0.0517 for the first, -0.168 for the second.

First: CCCN(CCC)S(=O)(=O)c1ccc(C(=O)Nc2nc(-c3ccccc3)c(C(=O)OCC)s2)cc1
Second: O=C(COC(=O)c1ccccc1NC(=O)c1ccccc1)c1ccc([N+](=O)[O-])cc1
The z-score of the first is lower: -0.243 for the first, -0.202 for the second.

Going from `Clc1ccccc1CN1CCC(Cc2ccccc2)CC1` to `O=C(NCCCN1CCC(Cc2ccccc2)CC1)C1CC(=O)N(C2CCCCCC2)C1` (stereo not drawn), the z-score rises from -0.0513 to 1.25.

Going from `O=C(NCCN1CCOCC1)C1CCC(=O)N1Cc1ccc(F)cc1` (stereo not drawn) to `CC(C)(C)c1[nH]nc2c1C(c1ccccc1OC(=O)N1CCOCC1)C(C#N)=C(N)O2` (stereo not drawn), the z-score falls from 0.194 to -2.43.

Going from `Cc1ccc(-c2ccc(/C=C/C(=O)c3ccccc3)o2)cc1` to `Cc1ccc(NC(=O)/C(=C\c2ccccc2)NC(=O)/C=C/c2ccccc2)cc1`, the z-score falls from -0.233 to -0.26.

First: Cc1cc2cc(OCC(=O)O)ccc2n1C
Second: CCCOc1ccc(C(=O)NNC(=S)NC(C)=O)cc1
The z-score of the first is higher: 0.494 for the first, 0.435 for the second.

Compared with `C/C(=N\NC(=O)Nc1ccccc1)c1ccccc1`, `Cc1cccc(NC(=S)N/C(=N/S(=O)(=O)c2ccccc2)c2ccccc2)c1` is higher in z-score: -0.157 for the first, 1.97 for the second.

First: Cc1cccc(NC(=S)N/N=C/c2c[nH]c3ccccc23)c1
Second: Cc1cccc(S(=O)(=O)NC(Cc2c[nH]c3ccccc23)C(=O)O)c1 (stereo not drawn)
The z-score of the first is lower: -0.0914 for the first, 2.17 for the second.

First: O=C(Nc1ccccc1)c1ccc(CSc2ccccn2)cc1
Second: O=C(NC(NC(=O)c1ccccc1)C(=O)c1ccccc1)c1ccccc1
The z-score of the first is higher: -0.0973 for the first, -0.143 for the second.

Compared with `COc1cc(NCCCCCCCN)c2ncccc2c1`, `CC(=O)/C(=N\Nc1ccc(Cl)cc1Cl)Sc1cccc2cccnc12` is lower in z-score: 2.78 for the first, 2.29 for the second.

Compared with `CCC(=O)NC(=S)NNC(=O)c1ccc(OC)cc1`, `C=CCNC(=S)NNC(=O)c1ccc(OCCC)cc1` is higher in z-score: -0.0696 for the first, 0.095 for the second.

Compared with `C=CCNC(=S)NNC(=O)c1ccc(OCCCC)cc1`, `CC(C)(C)SCCNC(=O)c1ccc(NS(C)(=O)=O)cc1` is higher in z-score: -0.162 for the first, -0.0865 for the second.

Compared with `CN(C1CCS(=O)(=O)C1)S(=O)(=O)c1ccc(C2CCCCC2)cc1` (stereo not drawn), `CCN(CC)CCNC(=O)c1ccc(N2CCCCC2)c(NS(=O)(=O)c2ccc(C)cc2)c1` is higher in z-score: 0.314 for the first, 2.96 for the second.

Compared with `CC1=C/C(=N\NC(=O)c2ccccc2)CC1`, `Cc1ccc(C(=O)C(C(=O)/C=C/c2ccccc2)=C2SCCCS2)cc1` is higher in z-score: -0.0871 for the first, 0.0319 for the second.

Going from `O=[N+]([O-])c1cc(/C=N/Nc2nc(N3CCOCC3)nc(N3CCOCC3)n2)ccc1Cl` to `O=C(NCc1nnc(SCC(=O)N2CCN(c3ccccc3)CC2)o1)c1ccco1`, the z-score falls from -0.222 to -0.268.

Going from `COc1cccc(C2C3=C(CC(C)(C)CC3=O)Nc3cc4c(cc32)OCO4)c1` (stereo not drawn) to `COc1cccc(NC(=O)N(Cc2cc3cc(C)cc(C)c3[nH]c2=O)CC2COCCO2)c1` (stereo not drawn), the z-score falls from 2.12 to -0.438.

Compared with `Cc1nc2cc(N3CCCCC3)c(NC(=O)c3ccncc3)cc2c(=O)n1Cc1ccc(Cl)cc1`, `COCCCNC(=O)c1ccc(N2CCCC2)c(NS(=O)(=O)c2ccc(C)cc2)c1` is higher in z-score: -0.37 for the first, 0.547 for the second.

First: Cc1nn(C(=O)c2nn(C)cc2Cl)c(C)c1Br
Second: Cc1nnc2sc(SCc3ccccc3)nn2c1=O
The z-score of the first is higher: 0.0765 for the first, -0.0579 for the second.

Going from `CCCNC(=S)N1CCC(c2nc3cc(C)c(C)cc3[nH]2)CC1` to `CC1CCN(C(=O)CSc2nnc(CNC(=O)c3ccco3)o2)CC1`, the z-score rises from -0.228 to 2.28.

Compared with `Cc1ccc(-c2nn(CC(=O)Nc3cccnc3)c(=O)c3ccccc23)cc1`, `Cc1ccc(-c2nnc(SCC(=O)N3CCN(c4ccccc4)CC3)o2)cc1` is lower in z-score: -0.291 for the first, -1.07 for the second.

First: COc1ccccc1N1C(=O)C2ON(c3ccccc3)C(c3ccc(N(C)C)cc3)C2C1=O (stereo not drawn)
Second: CN(C)c1ccc(C2C3C(=O)NC(=O)C3ON2c2ccc(Cl)cc2)cc1 (stereo not drawn)
The z-score of the first is lower: 0.0686 for the first, 2.58 for the second.

Compared with `CN(C)c1ccc(C2N(c3ccc(Cl)cc3)C(=O)C3CCCN32)cc1` (stereo not drawn), `O=C(CSc1ccc(Cl)cc1)N1CCN(c2ncc(C(F)(F)F)cc2Cl)CC1` is higher in z-score: -0.129 for the first, -0.0561 for the second.

Compared with `c1ccc(-c2csc3ncn4nnnc4c23)cc1`, `Cc1csc(SCC(=O)Nc2nc(-c3ccccc3)cs2)n1` is higher in z-score: -0.177 for the first, 1.07 for the second.

Going from `CCCC1CC(CSC(=N)N)OC1=O` (stereo not drawn) to `CCCN(CC1CC1)C(=O)COC(=O)c1[nH]c(C)c(C(=O)OCC)c1C`, the z-score rises from -0.478 to -0.372.

Compared with `Cc1csc(NC(=O)CSc2nc3ccccc3s2)n1`, `O=C(CSc1nc2ccccc2[nH]1)N/N=C/C=C/c1ccccc1[N+](=O)[O-]` is lower in z-score: -0.293 for the first, -0.487 for the second.

First: O=C(O)C(Cc1c[nH]c2ccccc12)NS(=O)(=O)c1cccc2nsnc12 (stereo not drawn)
Second: Cc1ccc(S(=O)(=O)NC(Cc2c[nH]c3ccccc23)C(=O)O)cc1 (stereo not drawn)
The z-score of the first is higher: 0.00264 for the first, -0.0187 for the second.

Going from `CC(=O)/C(=N\Nc1ccccc1Cl)Sc1cccc2cccnc12` to `CC(=O)/C(=N\Nc1cccc(Cl)c1)Sc1cccc2cccnc12`, the z-score rises from 0.299 to 0.635.

Compared with `Cc1cc(NC(c2cccnc2)c2ccc3cccnc3c2O)no1` (stereo not drawn), `Cc1cc(NC(c2ccc(Cl)cc2)c2ccc3cccnc3c2O)no1` (stereo not drawn) is higher in z-score: -0.344 for the first, 1.61 for the second.

Going from `COc1ccc(NC(=O)/C=C/C(=O)O)cc1Cl` to `CCOC(=O)c1c(NC(=O)CSc2nnc(CNc3ccc(Cl)cc3)o2)sc(C)c1C`, the z-score falls from 0.0641 to -0.783.

Compared with `O=C(NCc1nnc(SCC(=O)N2CCCCCC2)o1)c1ccco1`, `CCc1ccc(C(=O)CSC2=C(C#N)C(c3ccco3)C(C(C)=O)=C(C)N2)cc1` (stereo not drawn) is higher in z-score: -0.474 for the first, -0.295 for the second.

Going from `COc1ccc(COC(=O)Nc2cc3c(C(F)(F)F)nn(C)c3s2)cc1` to `Cn1nc(C(F)(F)F)c2cc(NC(=O)OCC(C)(C)C)sc21`, the z-score falls from -0.456 to -1.03.

For `C=CCOC(=O)C1=C(C)NC(SCC)=C(C#N)C1c1ccc(Cl)cc1` (stereo not drawn), the z-score was 0.285.

With `O=C(N/N=C\c1cc(Br)c(Br)o1)c1cncc(Br)c1` the z-score was 9.73 (active).
For `Cc1cccc(C(=O)CC(=O)c2cc(Cl)ccc2O)c1`, the z-score was 4.14 (active).
`Cc1ccc(C(=O)CC(=O)c2cc(Cl)ccc2O)cc1` was tested, and the z-score was 7.14 (active).
For `O=C(CC(=O)c1cc(Cl)ccc1O)c1ccccc1`, the z-score was 3.32 (active).
In the case of `C/C(=N\NC(=S)Nc1cccc(C)c1)c1ccccc1`, the z-score was 5.36 (active).
In the case of `C/C(=N\NC(=S)Nc1cccc(C)c1)c1cccc(N)c1`, the z-score was 3.42 (active).
In the case of `CCCCOc1ccc(C(=O)NNC(=S)NC(=O)CC)cc1`, the z-score was 4.28 (active).
In the case of `CCCOc1ccc(C(=O)NNC(=S)NC(=O)CC)cc1`, the z-score was 3.01 (active).
With `O=C(NN=c1c(=O)c2ccccc2c1=O)c1ccccc1` the z-score was 6.47 (active).
`Cc1csc(SCC(=O)Nc2nc3ccccc3s2)n1` was tested, and the z-score was 3.3 (active).
In the case of `Cc1conc1NC(c1cccs1)c1ccc2cccnc2c1O` (stereo not drawn), the z-score was 3.41 (active).
For `Cn1nc(C(F)(F)F)c2cc(NC(=O)OCc3ccc(F)cc3)sc21`, the z-score was 9.32 (active).
With `CSCSC1=C(C#N)C(c2ccc(Cl)cc2)C(C(C)=O)=C(C)N1` (stereo not drawn) the z-score was 3.87 (active).
In the case of `CC(=O)C1=C(C)NC(SCc2ccc(C#N)cc2)=C(C#N)C1c1ccco1` (stereo not drawn), the z-score was 5.85 (active).
